This note sets out measurements from PubChem BioAssay (NCATS).

For assay [1], the target named is Cellular tumor antigen p53 (Homo sapiens) (UniProt P04637). Put plainly: Primary qHTS for small molecule compounds that upregulate eGFP-tagged delta133p53alpha (in N-terminal) cells. (AID 2060322). Further: nearly all actives have a fitted effect of over 75% in size. Further: potency means the concentration at half of the fitted maximal effect.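 On activation: series mostly up to about 56 µM; 0% = DMSO vehicle and 100% = reference activator.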 The conditions noted are these: NCI-H358 eGFP-delta133p53alpha fluorescence, 24 h; activation: stronger effect = higher value. The procedure, abridged: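 NCI-H358 cells pre-induced 24 h with 10 ng/ml doxycycline to express N-terminal eGFP-delta133p53alpha, then dosed 24 h at 37C without doxycycline; fixed, Hoechst-stained, GFP intensity by laser scanning cytometry, normalized to DMSO (0%) and 57.5 uM 5-azacytidine (100%).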
Sequence of Cellular tumor antigen p53 (Homo sapiens) (P04637 whole entry, looked up): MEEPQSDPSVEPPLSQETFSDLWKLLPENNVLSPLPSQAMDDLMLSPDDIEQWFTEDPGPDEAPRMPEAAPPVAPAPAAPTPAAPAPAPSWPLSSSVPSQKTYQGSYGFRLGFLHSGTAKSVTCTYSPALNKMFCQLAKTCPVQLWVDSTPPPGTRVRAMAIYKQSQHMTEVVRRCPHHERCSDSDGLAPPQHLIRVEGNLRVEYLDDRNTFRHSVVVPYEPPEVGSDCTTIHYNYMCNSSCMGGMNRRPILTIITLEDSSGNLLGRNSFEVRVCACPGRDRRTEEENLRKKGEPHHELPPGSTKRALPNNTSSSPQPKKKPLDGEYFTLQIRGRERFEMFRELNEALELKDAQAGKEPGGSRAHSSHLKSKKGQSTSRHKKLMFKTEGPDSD

Assay [2] has as its target Aldehyde dehydrogenase, mitochondrial (Homo sapiens) (UniProt P05091). Nature of the assay: qHTS for Inhibitors of the Aldehyde Dehydrogenase Family (ALDH2) Primary screen (AID 2061308).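 Further: plate controls were vehicle for no effect and reference inhibitor for full effect; nearly all actives have a fitted effect of over 55% in size.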
For assay [3], the target named is Retinal dehydrogenase 2 (Homo sapiens) (UniProt O94788). Put plainly: qHTS for Inhibitors of the Aldehyde Dehydrogenase Family (ALDH1A2) Confirmation screens (AID 2061314). Further: nearly all actives have a fitted effect of over 65% in size.
Assay [4] deals with Retinaldehyde dehydrogenase 3 (Homo sapiens) (UniProt P47895). Nature of the assay: qHTS for Inhibitors of the Aldehyde Dehydrogenase Family (ALDH1A3) Primary screen (AID 2061315).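 Further: plate controls were DMSO vehicle for no effect and reference inhibitor for full effect.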
Assay [5] addresses Aldehyde dehydrogenase 1A1 (Homo sapiens) (UniProt P00352). Nature of the assay: qHTS for Inhibitors of the Aldehyde Dehydrogenase Family (ALDH1A1) Confirmatory screens (AID 2061316). Further: nearly all actives have a fitted effect of over 65% in size. Further: potency means the concentration at half of the fitted maximal effect.
Assay [6] concerns the target Retinaldehyde dehydrogenase 3 (Homo sapiens) (UniProt P47895). Nature of the assay: qHTS for Inhibitors of the Aldehyde Dehydrogenase Family (ALDH1A3) Validation screen (AID 2061312). Further: on the % scale 0 is the no-effect control and ±100 the full control effect; nearly all actives have a fitted effect of over 45% in size.
Assay [7] in a line: BET inhibitor-based combinations targeting novel dependencies in MECOM-rearranged (r) AML: UCSD-AML1 cell line (AID 2202235). Further: nearly all actives have a fitted effect of over 40% in size. Further: potency means the concentration at half of the fitted maximal effect. The procedure, abridged:
(§1)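 Seeding density was 500 cells/well, and drug exposure lasted 48 hr under standard culture conditions. Read-out used CellTiter-Glo reagent with a 15 min room-temperature incubation before luminescence measurement; AUC and Z-AUC summarize the normalized responses.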

Assay [8] can be described thus: BET inhibitor-based combinations targeting novel dependencies in MECOM-rearranged (r) AML: AML-191 cell line (AID 2202236; further: potency means the concentration at half of the fitted maximal effect; nearly all actives have a fitted effect of over 35% in size). The procedure, abridged:
(§2)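 Readout: CellTiter-Glo luminescence. Exposure: 48 h, 11 concentrations, 500 cells/well. Metric: AUC and within-line Z-AUC after DMSO/empty-well normalization.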

Assay [9] can be described thus: BET inhibitor-based combinations targeting novel dependencies in MECOM-rearranged (r) AML: AML-194 cell line (AID 2202237; further: potency means the concentration at half of the fitted maximal effect; nearly all actives have a fitted effect of over 40% in size). The procedure, abridged:
as §2

Assay [10] is described as follows: BET inhibitor-based combinations targeting novel dependencies in MECOM-rearranged (r) AML: SET-2 cell line (AID 2202231). Further: potency means the concentration at half of the fitted maximal effect; nearly all actives have a fitted effect of over 35% in size. Conditions: SET-2 AML cells viability, CellTiter-Glo luminescence, 48 h; viability: stronger effect = lower value, concentration not given here. The procedure, abridged:
as §2

Assay [11] can be described thus: BET inhibitor-based combinations targeting novel dependencies in MECOM-rearranged (r) AML: OCI-AML3 cell line (AID 2202232). Further: potency means the concentration at half of the fitted maximal effect; nearly all actives have a fitted effect of over 35% in size. The conditions noted are these: Potency: OCI-AML3 viability. The procedure, abridged: as §2
Assay [12] is described as follows: BET inhibitor-based combinations targeting novel dependencies in MECOM-rearranged (r) AML: MV-4-11 cell line (AID 2202233). Further: potency means the concentration at half of the fitted maximal effect; nearly all actives have a fitted effect of over 45% in size. The procedure, abridged:
as §1

Assay [13] in a line: BET inhibitor-based combinations targeting novel dependencies in MECOM-rearranged (r) AML: HNT-34 cell line (AID 2202234). Further: potency means the concentration at half of the fitted maximal effect; nearly all actives have a fitted effect of over 35% in size. The procedure, abridged:
as §1

Several values for one entry are separate records, joined by “and”; a condition that tells them apart may be missing. Identical values can stand only once. Inconclusive results are not listed. Values without a mark were called inactive. Activity calls are given as the source filed them. The call rests on the fitted dose curve; in most records, active means well fitted curve in the direction sought with a large enough effect; inconclusive means small, poorly fitted or top-dose-only effect, or another doubt; inactive means no such curve, though single readings can be large; an effect the other way counts as inactive or inconclusive.

In the case of `COC(=O)Cc1cc2c(c([N+](=O)[O-])c1)N(C(=O)CC[C@H](N)C(=O)O)CC2`, the activation in assay [1] is -7.67%. Further, the Potency entry in assay [2], in assay [3] and in assay [4] was “inactive” in each case.

With `CC(C)=C[C@@H]1[C@H](CO[C@@H]2O[C@H](CO)[C@@H](O)[C@H](O)[C@H]2O)C1(C)C`, the activation in assay [1] was -9.82%. Moreover, the Potency result in assay [2] and in [4] was “inactive” throughout.

Turning to `C=C(C=O)[C@]1(O)C[C@@]2(C)C(=CC1=O)C=C[C@H](OC(=O)/C=C/C=C/[C@H](C)CC)[C@@H]2C`, in assay [1], the Potency is 4.65 µM (active). Besides, the Potency entry in assay [2] and in assay [4] was “inactive” each time.

With `CC1(C)C2CCC1(C)C(OC(=O)C(O)(CC(=O)O)CC(=O)O)C2` (centres undefined), the activation in [1] is -24.4%. Moreover, the Potency entry in [2], in assay [3], in [4] and in [5] was “inactive” each time.

On to `C=C(C(=O)O)[C@@H]1CC[C@@]2(C)CC[C@@H](O)C(=C)C2C1` (some centres undefined), for which the activation in assay [1] was 22.9%. Moreover, the Potency result in assay [2] and in [4] was “inactive” throughout.

Regarding `CCN(CCNC(=O)Nc1ccccc1Br)c1cccc(C)c1`, the activation in [1] was 5.67%. Moreover, the Potency result in [2] and in [4] was “inactive” each time.

`c1cc(-c2cc(C3CCNCC3)[nH]n2)ccn1`: in [1], the activation was 1.79%. Besides, the Potency result in assay [2] and in [4] was “inactive” throughout.

On to `COc1c(N2CC3CCCNC3C2)c(F)cc2c(=O)c(C(=O)O)cn(C3CC3)c12` (centres undefined), for which the activation in assay [1] is 3.34%. Besides, the Potency result in [2] and in assay [4] was “inactive” throughout.

On to `COc1ccc(C2Oc3c(OC)cc(CCCO)cc3C2COC2OC(CO)C(O)C(O)C2O)cc1OC` (centres undefined), for which, in [1], the activation is -3.82%. Besides, the Potency result in assay [2] and in [4] was “inactive” in each case.

With `C=C1C2(C)CC3C4(C)OC(C5OC56C4=CC(=O)OC6(C)C)C3(C)C13C(=O)OC(C)C3(O)C2=O` (centres undefined), the activation in assay [1] was -9.92%. Further, the Potency entry in assay [2] and in assay [4] was “inactive” in each case.

In the case of `CCOc1cn(-c2ccc(F)cc2C)nc1C(=O)Nc1ccc(Oc2ccnc3cc(OC)c(OC)cc23)c(F)c1`, the activation in assay [1] was 12.5%. The Potency entry in [2] and in assay [4] was “inactive” in each case.

As to `CC(C)=CCC/C(C)=C/CO[C@@H]1O[C@H](CO)[C@@H](O)[C@H](O)[C@H]1O`, the activation in assay [1] was -4.46%. Further, the Potency entry in assay [2] and in assay [4] was “inactive” throughout.

For the molecule `C=C1C(OC(C)=O)CCC2(C)CC3(OC)OC(=O)C(C)=C3CC12` (centres undefined), the activation in [1] was 17.9%. Also, the Potency result in [2] and in assay [4] was “inactive” throughout.

`COC(=O)c1ccc(OC(CO)C(O)c2ccc(O)c(OC)c2)c(OC)c1` (centres undefined): in [1], the activation is 9.82%. Besides, the Potency entry in assay [2] and in assay [3] was “inactive” each time.

For `CC(C)/C=C1\NC(=O)C(C(C)C)n2c1nc1c(c2=O)C=CC=CO1` (centres undefined), in assay [1], the activation is -7.63%. The Potency result in assay [2] and in [4] was “inactive” throughout.

Turning to `Nc1ncnc2c1ncn2[C@H]1O[C@@H](C(=O)N2CCN(CC(=O)Nc3cccc4c3CNC4=O)CC2)[C@H](O)[C@@H]1O`, the activation in assay [1] is -24.3%. Besides, the Potency result in assay [2] and in assay [4] was “inactive” each time.

On to `CC1(C)CC[C@]2(C(=O)O[C@@H]3O[C@H](CO)[C@@H](O)[C@H](O)[C@H]3O)CC[C@]3(C)C(=CCC4[C@@]5(C)C[C@@H](O)[C@H](O)[C@@](C)(CO)C5CC[C@]43C)C2[C@@H]1O` (some centres undefined), for which, in assay [1], the activation is 8.93%. The Potency result in [2], in assay [3] and in assay [4] was “inactive” each time.

Regarding `Cc1cc(NC(=O)c2cccc(NC(=O)/C=C/CN(C)C)c2)ccc1Nc1nccc(-c2cccnc2)n1`, the Potency in [1] was 26.9 µM (active). Besides, the Potency result in assay [2] and in assay [4] was “inactive” each time.

Regarding `Cc1ccc(S(=O)(=O)NCc2ccc(C(=O)NCCN(Cc3ccccc3)C(C)C)cc2)cc1`, in [1], the activation was 3.67%. Moreover, the Potency entry in assay [2] and in assay [4] was “inactive” in each case.

With `O=C(Nc1cccnn1)N1CCC(=Cc2cccc(Oc3ccc(C(F)(F)F)cn3)c2)CC1`, the activation in assay [1] is -1.43%. Besides, the Potency entry in assay [2], in [6], in assay [4] and in assay [7] was “inactive” in each case. Further, the Potency in [8] and in [9] was 18.6 µM (active) throughout.

As to `CC(=O)/C=C/C1(O)C(C)(C)CC(O)CC1(C)O` (centres undefined), the activation in [1] is 12.2%. For the same molecule, the Potency entry in assay [2] and in assay [4] was “inactive” throughout.

For the molecule `CC(C)=CC/C=C(/C)[C@H]1CC[C@]2(C)[C@@H]1[C@H](O)CC1[C@@]3(C)CC[C@H](O)C(C)(C)[C@@H]3[C@@H](O[C@@H]3O[C@H](CO)[C@@H](O)[C@H](O)[C@H]3O[C@@H]3O[C@@H](C)[C@H](O)[C@@H](O)[C@H]3O)C[C@]12C` (some centres undefined), the activation in assay [1] was -7.63%. Further, the Potency result in assay [2] and in assay [4] was “inactive” in each case.

Take `C=CC(C)(C)c1[nH]c2cc3c(cc2c1CC1NC(=O)C2=CCCN2C1=O)C=CC(C)(C)O3` (centres undefined): the activation in assay [1] is -10.7%. Further, the Potency result in [2] and in [4] was “inactive” in each case.

In the case of `O=C1NC(=O)C(c2cnc3ccccn23)=C1c1cn2c3c(cccc13)CN(C(=O)N1CCOCC1)CC2`, the Potency in assay [1] is 23.9 µM (active); in assay [5], 12.7 µM (active); in assay [10], 0.118 µM (active); in assay [11], 3.32 µM (active); in assay [12], 0.0934 µM (active); in assay [13], 0.118 µM (active). The Potency was 1.05 µM (active) in [7], 0.525 µM (active) in assay [8] and 2.35 µM (active) in assay [9]. Also, the Potency result in assay [2] and in assay [3] was “inactive” in each case.

Take `C=C(COC(=O)C(C)C)C1Oc2cc(C(C)=O)ccc2C1OC(=O)C(C)C` (centres undefined): in [1], the activation is 2.29%. Moreover, the Potency entry in [2] and in assay [4] was “inactive” throughout.

Regarding `FC(F)(F)c1ccc(Nc2nc3ccc(Oc4ccnc(-c5ncc(C(F)(F)F)[nH]5)c4)cc3[nH]2)cc1`, in assay [1], the activation was -7.84% and 12.4%. For the same molecule, the Potency result in assay [2] and in [4] was “inactive” throughout.
